Inhibition data for five compounds are collected here from ChEMBL document CHEMBL1961873, “Compounds: GSK PKIS; Assays: Nanosyn kinase panel” (2012).

The structures appear in SMILES notation. Where “and” joins values, the source holds several entries; their conditions need not be identical. Equal values may be shown once.

For assay [1], the target named is High affinity nerve growth factor receptor (Homo sapiens) (UniProt P04629). The settings on record: at 1 µM.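 Also: each value is the mean percent inhibition of TRKA.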
Sequence of High affinity nerve growth factor receptor (Homo sapiens) (P04629 33-796 limits assumed): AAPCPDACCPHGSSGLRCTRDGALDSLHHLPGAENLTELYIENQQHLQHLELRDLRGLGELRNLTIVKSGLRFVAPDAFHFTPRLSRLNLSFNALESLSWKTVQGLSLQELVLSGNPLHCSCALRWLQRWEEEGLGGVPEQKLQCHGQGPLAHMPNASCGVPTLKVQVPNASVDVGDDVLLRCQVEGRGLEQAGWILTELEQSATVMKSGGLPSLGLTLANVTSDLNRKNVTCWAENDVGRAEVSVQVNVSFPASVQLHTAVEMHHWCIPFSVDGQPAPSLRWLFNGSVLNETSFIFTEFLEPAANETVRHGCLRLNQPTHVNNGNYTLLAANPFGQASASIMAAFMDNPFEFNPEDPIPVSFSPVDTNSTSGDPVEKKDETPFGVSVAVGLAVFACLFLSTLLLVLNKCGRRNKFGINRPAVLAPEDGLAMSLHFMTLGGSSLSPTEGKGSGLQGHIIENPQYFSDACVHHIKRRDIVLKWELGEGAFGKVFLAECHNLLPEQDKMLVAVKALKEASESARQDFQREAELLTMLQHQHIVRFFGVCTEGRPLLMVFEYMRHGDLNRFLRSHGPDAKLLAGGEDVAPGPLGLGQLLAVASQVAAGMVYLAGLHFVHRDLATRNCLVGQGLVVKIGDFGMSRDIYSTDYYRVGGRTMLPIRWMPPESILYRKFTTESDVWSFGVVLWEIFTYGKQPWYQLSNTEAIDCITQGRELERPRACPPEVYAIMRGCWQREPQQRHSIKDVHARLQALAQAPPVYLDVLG
Assay [2] concerns the target BDNF/NT-3 growth factors receptor (Homo sapiens) (UniProt Q16620). The settings on record: at 0.1 µM.
For assay [3] the target is unchanged. As to conditions: at 1 µM.
The target in assay [4] is NT-3 growth factor receptor (Homo sapiens) (UniProt Q16288). As to conditions: at 0.1 µM.
Sequence of NT-3 growth factor receptor (Homo sapiens) (Q16288 32-839 limits assumed): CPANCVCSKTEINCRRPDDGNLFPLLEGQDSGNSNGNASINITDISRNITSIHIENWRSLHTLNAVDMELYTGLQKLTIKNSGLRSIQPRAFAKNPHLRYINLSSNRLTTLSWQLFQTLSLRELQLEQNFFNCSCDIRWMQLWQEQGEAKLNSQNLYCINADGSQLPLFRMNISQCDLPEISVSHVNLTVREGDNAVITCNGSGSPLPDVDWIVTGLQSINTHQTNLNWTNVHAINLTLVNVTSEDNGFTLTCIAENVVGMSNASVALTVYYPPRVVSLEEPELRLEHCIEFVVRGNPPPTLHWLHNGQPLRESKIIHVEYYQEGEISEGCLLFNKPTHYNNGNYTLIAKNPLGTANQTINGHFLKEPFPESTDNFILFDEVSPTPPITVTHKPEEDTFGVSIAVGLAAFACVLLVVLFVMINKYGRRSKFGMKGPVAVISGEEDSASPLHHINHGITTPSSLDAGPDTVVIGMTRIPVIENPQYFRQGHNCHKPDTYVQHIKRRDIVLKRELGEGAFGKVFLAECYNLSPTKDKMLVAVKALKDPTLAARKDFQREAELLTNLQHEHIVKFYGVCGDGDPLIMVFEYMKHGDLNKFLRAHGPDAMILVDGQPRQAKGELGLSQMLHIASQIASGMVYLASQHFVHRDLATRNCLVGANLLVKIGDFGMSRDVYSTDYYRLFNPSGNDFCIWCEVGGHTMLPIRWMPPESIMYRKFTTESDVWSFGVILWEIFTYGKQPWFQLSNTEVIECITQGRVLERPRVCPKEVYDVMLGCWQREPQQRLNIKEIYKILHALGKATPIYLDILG
The target is the same in assay [5]. The settings on record: at 1 µM.
Assay [6] has as its target T1, Tyrosine-protein kinase TXK (Homo sapiens) (UniProt P42681).
T1 sequence (whole entry): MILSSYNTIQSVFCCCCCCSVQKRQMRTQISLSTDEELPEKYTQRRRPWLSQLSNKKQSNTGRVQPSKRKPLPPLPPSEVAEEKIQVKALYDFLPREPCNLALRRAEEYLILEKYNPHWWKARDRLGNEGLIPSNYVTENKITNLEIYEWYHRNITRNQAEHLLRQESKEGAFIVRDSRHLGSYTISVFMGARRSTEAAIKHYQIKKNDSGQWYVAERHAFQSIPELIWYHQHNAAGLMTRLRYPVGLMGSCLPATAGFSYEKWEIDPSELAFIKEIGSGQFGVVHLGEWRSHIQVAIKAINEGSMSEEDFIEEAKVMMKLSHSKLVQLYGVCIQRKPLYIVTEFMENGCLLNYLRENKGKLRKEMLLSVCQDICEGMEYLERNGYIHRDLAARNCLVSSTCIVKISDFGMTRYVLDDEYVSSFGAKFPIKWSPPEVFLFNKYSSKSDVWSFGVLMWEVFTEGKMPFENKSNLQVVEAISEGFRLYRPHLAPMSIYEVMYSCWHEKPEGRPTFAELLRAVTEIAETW
The settings on record: at 0.1 µM.

In assay [7] the target is T1, Tyrosine-protein kinase TXK (Homo sapiens). The settings on record: at 1 µM.
For assay [8], the target named is Non-receptor tyrosine-protein kinase TYK2 (Homo sapiens) (UniProt P29597). As to conditions: at 0.1 µM.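 Also: each value is a mean of the inhibition readings.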
Sequence of Non-receptor tyrosine-protein kinase TYK2 (Homo sapiens) (P29597 whole entry): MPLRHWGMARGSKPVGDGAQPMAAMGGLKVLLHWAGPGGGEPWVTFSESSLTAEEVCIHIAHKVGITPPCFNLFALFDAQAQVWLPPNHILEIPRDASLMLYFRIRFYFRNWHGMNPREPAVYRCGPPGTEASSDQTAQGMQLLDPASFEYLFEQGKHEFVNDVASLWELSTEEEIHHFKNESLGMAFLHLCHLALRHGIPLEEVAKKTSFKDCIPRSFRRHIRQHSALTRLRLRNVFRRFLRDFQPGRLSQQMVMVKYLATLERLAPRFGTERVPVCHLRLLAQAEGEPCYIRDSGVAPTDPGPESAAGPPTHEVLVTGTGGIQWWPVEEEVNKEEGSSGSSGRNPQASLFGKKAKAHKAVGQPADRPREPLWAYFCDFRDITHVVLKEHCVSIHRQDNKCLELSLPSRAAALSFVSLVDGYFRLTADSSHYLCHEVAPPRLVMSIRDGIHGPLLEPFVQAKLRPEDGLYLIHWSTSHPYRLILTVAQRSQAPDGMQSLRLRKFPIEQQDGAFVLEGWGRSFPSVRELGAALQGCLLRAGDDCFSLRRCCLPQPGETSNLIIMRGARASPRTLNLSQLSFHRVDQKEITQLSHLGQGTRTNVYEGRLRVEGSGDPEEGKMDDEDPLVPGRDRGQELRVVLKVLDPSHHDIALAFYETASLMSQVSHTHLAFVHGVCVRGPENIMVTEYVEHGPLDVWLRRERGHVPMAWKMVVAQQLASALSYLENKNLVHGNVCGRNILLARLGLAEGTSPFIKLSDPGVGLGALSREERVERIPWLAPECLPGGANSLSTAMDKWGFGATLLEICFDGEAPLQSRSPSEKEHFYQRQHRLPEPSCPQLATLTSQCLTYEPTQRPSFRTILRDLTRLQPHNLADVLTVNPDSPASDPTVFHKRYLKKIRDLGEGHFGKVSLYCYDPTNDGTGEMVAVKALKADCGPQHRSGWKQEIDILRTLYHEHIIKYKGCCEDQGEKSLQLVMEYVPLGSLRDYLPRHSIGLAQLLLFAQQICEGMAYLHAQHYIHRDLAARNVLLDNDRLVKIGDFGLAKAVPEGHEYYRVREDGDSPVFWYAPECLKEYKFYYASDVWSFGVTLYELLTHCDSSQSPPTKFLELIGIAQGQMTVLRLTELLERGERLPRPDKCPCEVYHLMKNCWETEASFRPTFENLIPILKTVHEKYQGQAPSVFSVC
In assay [9] the target is T2, Dual specificity protein kinase TTK (Homo sapiens) (UniProt P33981).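 Also: reported figures are mean TTK inhibition at 1 µM.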
T2 sequence (whole entry): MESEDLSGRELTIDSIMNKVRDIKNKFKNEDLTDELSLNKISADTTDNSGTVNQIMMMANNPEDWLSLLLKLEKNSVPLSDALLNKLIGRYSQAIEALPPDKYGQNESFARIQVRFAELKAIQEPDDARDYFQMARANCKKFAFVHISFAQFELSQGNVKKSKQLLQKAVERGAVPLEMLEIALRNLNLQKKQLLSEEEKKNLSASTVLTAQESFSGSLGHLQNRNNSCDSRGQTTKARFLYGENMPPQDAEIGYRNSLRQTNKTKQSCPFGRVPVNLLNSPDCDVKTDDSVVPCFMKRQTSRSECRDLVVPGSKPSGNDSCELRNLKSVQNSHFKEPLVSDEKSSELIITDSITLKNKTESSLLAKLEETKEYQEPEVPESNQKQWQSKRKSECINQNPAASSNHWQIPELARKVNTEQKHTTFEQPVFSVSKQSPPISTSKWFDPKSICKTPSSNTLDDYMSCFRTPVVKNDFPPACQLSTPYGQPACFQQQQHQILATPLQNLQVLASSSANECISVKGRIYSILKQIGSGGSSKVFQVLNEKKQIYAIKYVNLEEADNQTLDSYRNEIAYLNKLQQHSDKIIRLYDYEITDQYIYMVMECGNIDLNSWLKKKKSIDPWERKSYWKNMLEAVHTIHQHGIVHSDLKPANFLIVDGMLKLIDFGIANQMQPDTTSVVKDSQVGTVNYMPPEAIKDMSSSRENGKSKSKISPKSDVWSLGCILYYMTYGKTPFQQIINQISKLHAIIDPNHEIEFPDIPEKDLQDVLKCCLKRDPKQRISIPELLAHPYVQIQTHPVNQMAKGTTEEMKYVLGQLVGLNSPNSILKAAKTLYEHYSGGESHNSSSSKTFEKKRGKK
The settings on record: at 1 µM.

Assay [10] addresses T3, Aurora kinase A (Homo sapiens) (UniProt O14965).
T3 sequence (whole entry): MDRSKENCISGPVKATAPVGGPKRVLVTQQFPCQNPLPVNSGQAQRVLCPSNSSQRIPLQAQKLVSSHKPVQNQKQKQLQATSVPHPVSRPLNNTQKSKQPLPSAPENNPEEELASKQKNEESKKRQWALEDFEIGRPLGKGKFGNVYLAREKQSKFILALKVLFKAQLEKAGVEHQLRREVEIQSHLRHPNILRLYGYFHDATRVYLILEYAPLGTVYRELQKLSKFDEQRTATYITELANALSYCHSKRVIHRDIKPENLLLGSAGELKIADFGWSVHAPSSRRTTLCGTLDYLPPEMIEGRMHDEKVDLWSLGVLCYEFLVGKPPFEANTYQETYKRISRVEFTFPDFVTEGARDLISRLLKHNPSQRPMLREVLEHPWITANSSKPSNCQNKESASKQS
The settings on record: at 0.1 µM.

Assay [11] concerns the target Aurora kinase B (Homo sapiens) (UniProt Q96GD4). As to conditions: at 0.1 µM.
Assay [12] has the same target. As to conditions: at 1 µM.
Assay [13] concerns the target T4, Aurora kinase C (Homo sapiens) (UniProt Q9UQB9).
T4 sequence (whole entry): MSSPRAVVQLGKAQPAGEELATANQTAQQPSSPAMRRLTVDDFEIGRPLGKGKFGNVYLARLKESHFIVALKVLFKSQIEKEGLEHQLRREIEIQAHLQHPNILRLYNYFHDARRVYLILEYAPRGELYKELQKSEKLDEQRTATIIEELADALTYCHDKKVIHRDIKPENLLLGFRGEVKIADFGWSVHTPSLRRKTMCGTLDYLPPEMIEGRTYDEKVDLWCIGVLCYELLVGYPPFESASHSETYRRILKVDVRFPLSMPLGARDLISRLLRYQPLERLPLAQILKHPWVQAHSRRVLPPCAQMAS
As to conditions: at 0.1 µM.

Assay [14] concerns the target T4, Aurora kinase C (Homo sapiens). As to conditions: at 1 µM.
Assay [15] deals with Serine/threonine-protein kinase 10 (Homo sapiens) (UniProt O94804). As to conditions: at 0.1 µM.
Sequence of Serine/threonine-protein kinase 10 (Homo sapiens) (O94804 whole entry, looked up): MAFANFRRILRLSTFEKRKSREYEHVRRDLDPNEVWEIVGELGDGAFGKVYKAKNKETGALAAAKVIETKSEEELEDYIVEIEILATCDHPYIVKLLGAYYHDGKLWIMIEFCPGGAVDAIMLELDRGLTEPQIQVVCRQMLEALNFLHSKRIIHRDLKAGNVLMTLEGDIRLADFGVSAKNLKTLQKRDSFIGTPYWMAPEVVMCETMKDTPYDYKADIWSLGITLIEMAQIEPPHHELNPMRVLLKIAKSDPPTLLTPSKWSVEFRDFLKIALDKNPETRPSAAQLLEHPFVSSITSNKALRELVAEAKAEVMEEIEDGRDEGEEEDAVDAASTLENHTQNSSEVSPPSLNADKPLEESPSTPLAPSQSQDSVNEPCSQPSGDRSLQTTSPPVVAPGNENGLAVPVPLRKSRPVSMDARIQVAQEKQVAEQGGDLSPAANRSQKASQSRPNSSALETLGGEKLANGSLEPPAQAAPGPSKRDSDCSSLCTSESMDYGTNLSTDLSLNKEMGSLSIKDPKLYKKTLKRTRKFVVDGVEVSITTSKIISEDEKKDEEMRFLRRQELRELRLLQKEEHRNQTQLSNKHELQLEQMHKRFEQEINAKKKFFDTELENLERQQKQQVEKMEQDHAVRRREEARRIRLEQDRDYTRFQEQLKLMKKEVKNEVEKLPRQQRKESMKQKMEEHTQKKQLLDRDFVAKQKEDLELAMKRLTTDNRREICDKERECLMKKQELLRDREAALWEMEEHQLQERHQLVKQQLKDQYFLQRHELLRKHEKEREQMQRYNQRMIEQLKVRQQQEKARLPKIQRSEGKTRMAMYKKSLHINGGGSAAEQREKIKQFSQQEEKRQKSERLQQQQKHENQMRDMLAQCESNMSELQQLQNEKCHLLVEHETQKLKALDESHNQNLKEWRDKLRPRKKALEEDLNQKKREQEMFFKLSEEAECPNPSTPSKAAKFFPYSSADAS
For assay [16] the target is unchanged. As to conditions: at 1 µM.
Assay [17] concerns the target T5, Mitogen-activated protein kinase kinase kinase kinase 2 (Homo sapiens) (UniProt Q12851).
T5 sequence (whole entry): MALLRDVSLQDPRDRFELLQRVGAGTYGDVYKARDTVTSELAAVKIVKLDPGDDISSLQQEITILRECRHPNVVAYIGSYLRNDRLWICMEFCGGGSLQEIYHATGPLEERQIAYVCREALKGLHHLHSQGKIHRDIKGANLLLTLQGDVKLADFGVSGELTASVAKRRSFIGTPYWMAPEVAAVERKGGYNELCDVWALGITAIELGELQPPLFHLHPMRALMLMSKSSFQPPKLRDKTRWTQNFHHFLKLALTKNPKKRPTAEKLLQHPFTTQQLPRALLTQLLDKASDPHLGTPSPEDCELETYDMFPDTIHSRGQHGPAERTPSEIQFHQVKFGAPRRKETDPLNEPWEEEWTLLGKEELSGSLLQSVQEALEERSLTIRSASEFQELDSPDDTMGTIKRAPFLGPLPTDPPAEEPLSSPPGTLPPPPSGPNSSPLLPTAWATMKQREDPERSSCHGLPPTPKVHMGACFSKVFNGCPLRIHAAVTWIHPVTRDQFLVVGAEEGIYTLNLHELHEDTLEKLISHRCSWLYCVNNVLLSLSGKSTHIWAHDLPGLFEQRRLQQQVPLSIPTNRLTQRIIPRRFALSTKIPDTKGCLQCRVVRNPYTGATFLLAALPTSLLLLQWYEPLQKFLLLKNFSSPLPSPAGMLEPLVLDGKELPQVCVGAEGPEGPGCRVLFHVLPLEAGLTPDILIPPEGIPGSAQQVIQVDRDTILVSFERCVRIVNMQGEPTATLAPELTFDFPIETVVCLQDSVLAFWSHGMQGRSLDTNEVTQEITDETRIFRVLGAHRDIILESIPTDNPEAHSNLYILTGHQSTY
The settings on record: at 0.1 µM.

Assay [18] deals with T5, Mitogen-activated protein kinase kinase kinase kinase 2 (Homo sapiens). As to conditions: at 1 µM.
The target of assay [19] is Mitogen-activated protein kinase kinase kinase kinase 4 (Homo sapiens) (UniProt O95819). As to conditions: at 0.1 µM.
Assay [20] addresses T3, Aurora kinase A (Homo sapiens). As to conditions: at 1 µM.

Sequence of BDNF/NT-3 growth factors receptor (Homo sapiens) (Q16620 32-822 limits assumed): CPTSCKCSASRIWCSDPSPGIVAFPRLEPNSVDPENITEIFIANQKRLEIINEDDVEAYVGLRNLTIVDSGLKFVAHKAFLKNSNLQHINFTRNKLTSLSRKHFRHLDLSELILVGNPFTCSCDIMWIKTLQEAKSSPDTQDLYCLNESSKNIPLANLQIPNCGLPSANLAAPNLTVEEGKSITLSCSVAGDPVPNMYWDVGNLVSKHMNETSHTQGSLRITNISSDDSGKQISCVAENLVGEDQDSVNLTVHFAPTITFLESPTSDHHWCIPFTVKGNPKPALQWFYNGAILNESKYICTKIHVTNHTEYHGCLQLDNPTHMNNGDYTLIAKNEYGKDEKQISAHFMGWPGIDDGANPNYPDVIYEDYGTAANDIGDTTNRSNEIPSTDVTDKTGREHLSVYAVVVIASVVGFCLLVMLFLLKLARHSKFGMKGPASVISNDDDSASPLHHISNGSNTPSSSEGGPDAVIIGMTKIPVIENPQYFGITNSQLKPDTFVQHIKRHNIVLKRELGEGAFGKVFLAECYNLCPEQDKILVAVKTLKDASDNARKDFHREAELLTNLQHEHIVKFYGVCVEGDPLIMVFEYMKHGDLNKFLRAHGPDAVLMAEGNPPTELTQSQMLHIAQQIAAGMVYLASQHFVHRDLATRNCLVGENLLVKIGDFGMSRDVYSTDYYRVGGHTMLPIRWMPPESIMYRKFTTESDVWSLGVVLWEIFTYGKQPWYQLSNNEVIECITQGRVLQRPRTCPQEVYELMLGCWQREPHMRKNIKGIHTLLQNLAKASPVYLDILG
Sequence of Aurora kinase B (Homo sapiens) (Q96GD4 whole entry): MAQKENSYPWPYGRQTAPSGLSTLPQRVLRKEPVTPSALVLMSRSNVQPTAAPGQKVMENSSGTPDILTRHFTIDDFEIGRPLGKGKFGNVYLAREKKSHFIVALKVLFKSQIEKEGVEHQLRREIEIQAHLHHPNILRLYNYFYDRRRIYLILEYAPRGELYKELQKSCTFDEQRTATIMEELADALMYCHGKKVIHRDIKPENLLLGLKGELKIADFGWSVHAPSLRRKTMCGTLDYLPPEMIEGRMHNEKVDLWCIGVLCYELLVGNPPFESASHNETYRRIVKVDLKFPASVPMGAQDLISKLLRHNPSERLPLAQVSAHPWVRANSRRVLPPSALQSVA

Turning to `Nc1ncnc2occ(-c3ccc(NC(=O)Nc4cc(C(F)(F)F)ccc4F)cc3)c12`, the inhibition in assay [1] is 89.2% and 97%; in [2], 54.8% and 40.6%; in [3], 90.7% and 88.5%; in assay [4], 52.9% and 39.5%; in assay [5], 92.8% and 85.3%; in assay [6] it was 3.14% and 1.59%. Further, the inhibition is 5.09% and 0.12% in [7]; -1.29% and 0.57% in assay [8]; 21.4% and 7.71% in assay [9]; 3.16% and -1.11% in assay [10]; 24.4% and 17.3% in assay [11]; 69.9% and 55.9% in assay [12]. Also, the inhibition is 13.4% and 13.3% in assay [13]; 92.5% and 68.8% in assay [14]; 25% and 20.8% in assay [15]; 69.2% and 63.1% in [16]; 35.8% and 34.4% in [17]; 66.3% and 65.5% in assay [18]. The inhibition in [19] is 7.35% and 0.68%.

For `CC1(C)CC(n2cnc(-c3ccc(F)cc3)c2-c2ccnc(N)n2)CC(C)(C)N1`, the inhibition in assay [1] was 0.77%; in assay [2], 1.16%; in assay [3], 2.03%; in assay [4], 0.21%; in [5] it was 2.79%; in [6], 0.09%. Also, the inhibition in assay [7] is 0.75%; in assay [8], 1%; in assay [9], 1.53%; in [10], -0.03%; in assay [20], 4.57%; in [11], 3.04%. The inhibition was -0.43% in assay [12]; -0.39% in assay [13]; -1.87% in [14]; 1.32% in assay [15]; 6.74% in assay [16]; 1.36% in [17]. For the same compound, the inhibition in assay [18] was found to be 2.09%; in [19], 2.07%.

Consider `COc1cc(N2CCN(C(C)C)CC2)ccc1Nc1nc(Nc2cccc3ncccc23)c2cc[nH]c2n1`, for which the inhibition in assay [1] stood at 1.49%; in assay [2], 0.73%; in assay [3], 0.22%; in assay [4], 0.87%; in assay [5] it was 0.74%; in assay [6], 0.48%. Moreover, the inhibition is 3.98% in [7]; -4.59% in assay [8]; 69.5% in assay [9]; 0.64% in assay [10]; 4.47% in assay [20]; 0.66% in assay [11]. Also, the inhibition was 4.9% in [12]; 0.27% in assay [13]; -0.31% in assay [14]; 1.54% in assay [15]; 0.74% in [16]; 2.02% in assay [17]. In addition, the inhibition in [18] is 2.89%; in [19] it was 1.88%.

For the compound `Nc1nccc(-c2c(-c3ccc(F)cc3)ncn2C2CCNCC2)n1`, the inhibition was -2.46% and 2.61% in [1]; -1.2% and 0.85% in assay [2]; -0.92% and 0.76% in assay [3]; -2.82% and 1.09% in [4]; -1.78% and 1.96% in [5]; -1.02% and 1.02% in [6]. The inhibition in assay [7] is -0.81% and 3.65%; in assay [8] it was 0.9% and -0.21%; in [9] it was -1.76% and -0.14%; in [10] it was -4.27% and 0.74%; in assay [20], 2.76% and 3.22%; in assay [11], -5.29% and 2.13%. The inhibition was -0.57% and 3.55% in assay [12]; -7.14% and -0.01% in assay [13]; -5.53% and -3.08% in assay [14]; -0.78% and 0.07% in assay [15]; 4.14% and -0.32% in assay [16]; -0.37% and 2% in assay [17]. The inhibition in assay [18] was 4.6% and 3.83%; in assay [19], -1.38% and 3.46%.

As to `COc1ccc2ncn(-c3cc(O[C@H](C)c4ccccc4C(F)(F)F)c(C(N)=O)s3)c2c1`, the inhibition in assay [1] was 2.53%; in [2], -0.31%; in [3], 4.65%; in [4] it was 0.4%; in [5], 5.65%; in assay [6], 1.46%. The inhibition in [7] is 2.56%; in assay [8], 0.28%; in assay [9], 5.58%; in assay [10], -0.03%; in [20] it was 5.59%; in assay [11], 1.15%. The inhibition in [12] is 7.77%; in assay [13] it was -1.97%; in [14], -0.3%; in assay [15] it was 35.2%; in assay [16], 80.7%; in assay [17], 0.64%. Also, the inhibition in assay [18] worked out at 4.67%; in assay [19], 0.55%.
